Test results as given in ChEMBL document CHEMBL1157539, “Thousands of chemical starting points for antimalarial lead identification” (Nature, 2010).

System: Plasmodium falciparum
Experiment: GSK_TCMDC: Inhibition of Plasmodium falciparum Dd2 in whole red blood cells, using parasite LDH activity as an index of growth. Test compounds present at 2uM
Type: functional

Q: For Br.CC1(C)NC(N)=NC(=N)N1OCCCOc1cccc2ccccc12, which Inhibition is on record?
A: The Inhibition was 86%.

Q: For Cl.Nc1c2c(nc3ccc(NC(=O)CCCc4ccccc4)cc13)CCCC2, which Inhibition is on record?
A: The Inhibition was 42%.

Q: Which Inhibition does the source give for CCN(CC)S(=O)(=O)c1ccc(C=CC(=O)Nc2cc(Cl)ccc2N2CCOCC2)cc1 here?
A: Its Inhibition is 65%.

Q: How did the Inhibition turn out when O=C(N[C@@H](CC1CCCCC1)C(=O)NCCN1CCCCC1)c1ccc(O)c(-c2ccc(Cl)c(Cl)c2)c1 was run?
A: The Inhibition was 99%.

Q: COc1ccccc1-c1[nH]c2ccccc2c1CN1CCC(c2c(C)cccc2C)CC1 was tested. Which Inhibition did it give?
A: The Inhibition was 13%.

Q: Cc1cc(C(=O)NCc2ccc(-c3c(C)noc3C)cc2)n(-c2ccc(Cl)cc2)n1 was tested. Which Inhibition did it give?
A: Its Inhibition is 98%.

Q: With Cn1cncc1C(=O)Nc1cccc(-c2csc(-c3nc4ccccc4[nH]3)c2)c1 as the compound, how does the Inhibition read?
A: Its Inhibition is 64%.

Q: For CC1CN(c2cnn(C/C=C/c3ccc(NC(=O)c4ccc5nonc5c4)cc3)c(=O)c2Cl)CC(C)N1.O=C(O)C(F)(F)F (stereo unspecified), which Inhibition is on record?
A: Its Inhibition is 35%.

System: HepG2
Experiment: GSK_TCMDC: Percent inhibition of human HepG2 cell line. Test compounds present at 10uM.
Type: functional

Q: C=CCN(C(=O)c1ccc(Cl)c([N+](=O)[O-])c1)c1nc(-c2ccccc2)cs1 was tested. Which Inhibition did it give?
A: Its Inhibition is 0%.

Q: How did the Inhibition turn out when N=C(N)CCN(Cc1ccccc1)c1ccc(Cl)cc1 was run?
A: Its Inhibition is 1%.

Q: With O=C(Nc1cccc(-c2csc(-c3nc4ccccc4[nH]3)c2)c1)c1cc(=O)c2ccccc2[nH]1 as the compound, how does the Inhibition read?
A: The Inhibition was 41%.

Q: O=C(Nc1ccc(Cn2ncc(N3CCCNCC3)c(Cl)c2=O)cc1)Nc1ccc(C(F)(F)F)cc1.O=C(O)C(F)(F)F was tested. Which Inhibition did it give?
A: Its Inhibition is 12%.

Q: Which Inhibition does the source give for O=C(Nc1cc(F)cc(F)c1)N[C@H]1CCN(CCCCCNC(=O)C2CC2c2ccc(Cl)c(Cl)c2)C1 (stereo partly specified) here?
A: Its Inhibition is 24%.

Q: For COc1cccc(C2C(C(=O)Nc3ccccc3)=C(C)N=c3sc(=Cc4ccc(O)cc4)c(=O)n32)c1 (stereo unspecified), which Inhibition is on record?
A: The Inhibition was 15%.

Q: With O=C(Nc1cccc(CN2CCCN(Cc3ccsc3)CC2)c1)c1ccc(-c2ccccc2)cc1.O=C(O)C(F)(F)F as the compound, how does the Inhibition read?
A: The Inhibition was 30%.

Q: How did the Inhibition turn out when c1ccc(-c2csc(Nc3nc4cc5c(cc4s3)OCO5)n2)nc1 was run?
A: The Inhibition was 46%.

Q: How did the Inhibition turn out when Cn1nc(-c2ccc(NC(=O)Nc3cc(C(F)(F)F)ccc3F)c(F)c2)c2cnc(NCCCN3CCOCC3)nc21.O=C(O)C(F)(F)F was run?
A: Its Inhibition is 31%.

Q: Which Inhibition does the source give for CCc1cn(CCOC)c2ccc(C(=O)N[C@@H](Cc3ccccc3)[C@H](O)CNC(C)(C)CCCC(C)C)cc12.O=CO here?
A: Its Inhibition is 35%.

Q: With Cc1cc(C)cc(OCC(O)CN(Cc2cc(Cl)cc(Cl)c2)C(=O)Nc2ccc([N+](=O)[O-])cc2)c1 (stereo unspecified) as the compound, how does the Inhibition read?
A: The Inhibition was 0%.

Q: With COc1ccc(NC(=O)C2c3ccccc3C(=O)N(C3CCCC3)C2c2cccs2)cc1 (stereo unspecified) as the compound, how does the Inhibition read?
A: Its Inhibition is 0%.

Q: O=C(Nc1ccc(Cl)c(C(F)(F)F)c1)N[C@H]1CCN(CCCCCNC(=O)C2CC2c2ccc(Cl)c(Cl)c2)C1 (stereo partly specified) was tested. Which Inhibition did it give?
A: The Inhibition was 39%.

Q: O=C(NCC1CCC1)c1cnc(Nc2cccc(Cl)c2)nc1N1CCC1 was tested. Which Inhibition did it give?
A: Its Inhibition is 21%.

Q: How did the Inhibition turn out when COc1cc(NCCCCNc2ccc(Cl)c(Cl)c2)nc2ccccc12 was run?
A: The Inhibition was 22%.

Q: For Fc1ccccc1C=NN=c1cc[nH]c2ccccc12, which Inhibition is on record?
A: The Inhibition was 8%.

Q: For N#Cc1ccc(NC(=O)NC2CCN(CCCCCNC(=O)/C=C/c3ccc(Cl)c(Cl)c3)CC2)cc1, which Inhibition is on record?
A: The Inhibition was 15%.

Q: How did the Inhibition turn out when Cc1nc(C)c(CC(=O)Nc2ccc(-c3cccc(-c4nc5cc(C(F)(F)F)ccc5[nH]4)c3)cc2)s1 was run?
A: Its Inhibition is 67%.

Q: COc1ccc2nc(C)cc(NCc3ccc4ccccc4c3)c2c1.Cl was tested. Which Inhibition did it give?
A: Its Inhibition is 21%.

Q: CCN(CC)CCN(CCCc1ccc(-c2ccc(C(F)(F)F)cc2)cc1)C(=O)Cn1c(CCc2cccc(F)c2F)nc(=O)c2c1CCC2.O=C(O)C(O)C(O)C(=O)O was tested. Which Inhibition did it give?
A: The Inhibition was 38%.

Q: Cc1cc(N(C)C)nc(Nc2ccc(NC(=O)c3ccccc3F)cc2)n1 was tested. Which Inhibition did it give?
A: Its Inhibition is 0%.

Q: N#Cc1ccc(-c2ccc(OCC(O)CN3CCCN(C(=O)C(c4ccc5c(c4)OCO5)N4CCN(C/C=C/c5ccccc5)CC4)CC3)cc2)cc1 (stereo unspecified) was tested. Which Inhibition did it give?
A: The Inhibition was 25%.

Q: Cc1c(S(=O)(=O)Nc2ccc3ccn(CCN(C)C)c3c2)sc2ccc(Cl)cc12.Cl was tested. Which Inhibition did it give?
A: Its Inhibition is 15%.

Q: How did the Inhibition turn out when O=C(Nc1ccc2[nH]c(-c3ccc4nc(NC(=O)C5CCCCC5)sc4c3)nc2c1)C1CCCCC1 was run?
A: Its Inhibition is 84%.

Q: How did the Inhibition turn out when COc1ccc2c(c1C1CCN(CCCCNC(=O)c3ccc(NC(=O)c4ccc(Cl)cc4)cc3)CC1)CCCC2 was run?
A: The Inhibition was 19%.

Q: Which Inhibition does the source give for COc1cc(C(=O)N2CCN(C(C)C)CC2)ccc1CN(C)CCCN1CCN(c2cccc(Cl)c2Cl)CC1.Cl here?
A: Its Inhibition is 56%.

Q: How did the Inhibition turn out when CCn1c2ccccc2c2cc(Cc3cnc(N)nc3N)ccc21.Cl was run?
A: Its Inhibition is 28%.

Q: CN(C)CCN(C)Cc1cccc(-c2ccc3c(Nc4ccc(F)cc4Cl)ccnc3c2)c1 was tested. Which Inhibition did it give?
A: The Inhibition was 53%.
